Laboratory results from PubChem BioAssay AID1159580 (chemical genetic matrix, 2015).
About 2,000 (36%) of roughly 5,500 compounds were called active. Not shown: some 18% with an inconclusive outcome. Cut-off read from the data, not from the text of the source: active = normalized growth mostly below about 0.91 (no sharp cut-off); inconclusive = no clear call, values can overlap the other calls; inactive = mostly above about 0.92. The list shows a part of the results.

Experiment: chemical genetic growth profiling, strain panel (AID 1159580);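 note: tested at 20 µM; growth read once vehicle control cultures reached saturation at 30 °C; 1 = growth at the plate median or of vehicle wells; lower values mean less growth of the strain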
Settings: S. cerevisiae deletion strains, growth OD
[1] = locus YAL013W, strain DEP1, active compounds read low
[2] = locus YBR229C, strain ROT2, active compounds read low
[3] = locus YDL101C, strain DUN1, active compounds read low
[4] = locus YDR150W, strain NUM1, active compounds read low
[5] = locus YEL061C, strain CIN8, active compounds read low
[6] = locus YGR078C, strain PAC10, active compounds read low
[7] = locus YGR229C, strain SMI1, active compounds read low
[8] = locus YHR030C, strain SLT2, active compounds read low
[9] = locus YHR087W, strain rtc3, active compounds read low
[10] = locus YJR043C, strain POL32, active compounds read low
[11] = locus YJR075W, strain HOC1, active compounds read low
[12] = locus YLR039C, strain RIC1, active compounds read low
[13] = locus YLR058C, strain SHM2 (second series), active compounds read low
[14] = locus YLR085C, strain ARP6, active compounds read low
[15] = locus YLR262C, strain YPT6, active compounds read low
[16] = locus YML094W, strain GIM5, active compounds read low
[17] = locus YMR219W, strain ESC1, active compounds read low
[18] = locus YMR263W, strain SAP30, active compounds read low
[19] = locus YMR307W, strain GAS1, active compounds read low
[20] = locus YNL153C, strain GIM3, active compounds read low
[21] = locus YNL298W, strain CLA4 (second series), active compounds read low
[22] = locus YNL322C, strain KRE1, active compounds read low
[23] = locus YNR030W, strain Alg12, active compounds read low
[24] = locus YOL006C, strain TOP1, active compounds read low
[25] = locus YPL055C, strain LGE1, active compounds read low
[26] = locus YPL241C, strain CIN2, active compounds read low
[27] = locus YPR135W, strain CTF4, active compounds read low
[28] = locus YJL187C, strain SWE1, active compounds read low

Measured: normalized growth

Brc1ccc(-c2ccn[nH]2)s1
inactive: [1] 0.978 | [2] 0.966 | [3] 0.971 | [4] 1.02 | [5] 0.938 | [6] 0.973 | [7] 0.955 | [8] 0.938 | [9] 0.993 | [10] 1 | [11] 0.971 | locus YKL190W, strain CNB1, active compounds read low 0.949 | [13] 0.963 | [16] 0.886 | [17] 0.968 | [18] 1.02 | [19] 0.953 | locus YNL128W, strain TEP1, active compounds read low 0.94 | [21] 0.936 | [22] 0.97 | [23] 0.939 | [25] 1.07 | [27] 0.789
active: [12] 0.703 | [14] 0.721 | [15] 0.67 | [20] 0.906 | [24] 0.715 | [26] 0.525

CN(C)C=Nc1nnc(Sc2nc3c(Cl)cc(Cl)cc3s2)s1
inactive: locus YAR019C, strain CDC15, active compounds read low 0.959 | locus YBL105C, strain PKC1, active compounds read low 0.969 | locus YBR135W, strain CKS1, active compounds read low 0.973 | locus YBR136W, strain MEC1, active compounds read low 0.968 | locus YBR160W, strain CDC28, active compounds read low 0.977 | locus YDL017W, strain CDC7, active compounds read low 0.976 | locus YDL028C, strain MPS1, active compounds read low 0.975 | [3] 0.972 | locus YDL108W, strain KIN28, active compounds read low 0.976 | locus YDL132W, strain cdc53, active compounds read low 0.964 | locus YDL214C, strain PRR2, active compounds read low 0.97 | locus YDR052C, strain DBF4, active compounds read low 0.972 | locus YDR054C, strain cdc34, active compounds read low 0.954 | locus YDR226W, strain ADK1, active compounds read low 0.961 | locus YDR477W, strain SNF1, active compounds read low 0.944 | locus YER123W, strain YCK3, active compounds read low 0.953 | locus YER133W, strain GLC7, active compounds read low 0.925 | locus YFL009W, strain cdc4, active compounds read low 0.963 | locus YFL029C, strain CAK1, active compounds read low 0.959 | locus YFR003C, strain YPI1, active compounds read low 0.973 | locus YFR019W, strain FAB1, active compounds read low 0.975 | locus YFR028C, strain CDC14, active compounds read low 0.969 | locus YGR040W, strain KSS1, active compounds read low 0.943 | locus YGR052W, strain FMP48, active compounds read low 1 | locus YGR092W, strain DBF2, active compounds read low 0.929 | [8] 1.11 | locus YHR079C, strain IRE1, active compounds read low 0.946 | locus YHR082C, strain KSP1, active compounds read low 1.07 | locus YHR205W, strain SCH9, active compounds read low 1.01 | locus YIL147C, strain SLN1, active compounds read low 0.964 | locus YJL095W, strain BCK1, active compounds read low 0.937 | locus YJL128C, strain PBS2, active compounds read low 0.944 | locus YJL157C, strain FAR1, active compounds read low 0.941 | locus YJR016C, strain ILV3, active compounds read low 0.967 | locus YJR066W, strain TOR1 (second series), active compounds read low 0.924 | locus YJR066W, strain TOR1, active compounds read low 1.01 | locus YKL048C, strain ELM1, active compounds read low 1.01 | locus YKL067W, strain YNK1, active compounds read low 0.958 | locus YKL101W, strain HSL1, active compounds read low 1.01 | locus YKL193C, strain SDS22, active compounds read low 0.968 | locus YKL203C, strain TOR2, active compounds read low 0.96 | locus YLR113W, strain HOG1, active compounds read low 0.964 | locus YLR133W, strain CKI1, active compounds read low 0.968 | locus YLR403W, strain SFP1, active compounds read low 0.924 | locus YML070W, strain DAK1, active compounds read low 0.98 | locus YMR001C, strain CDC5, active compounds read low 0.969 | locus YMR205C, strain PFK2 (second series), active compounds read low 0.99 | locus YMR277W, strain FCP1, active compounds read low 0.962 | locus YNL006W, strain LST8, active compounds read low 0.969 | locus YNL020C, strain ARK1, active compounds read low 0.966 | locus YNL161W, strain CBK1, active compounds read low 0.967 | locus YNL183C, strain NPR1, active compounds read low 0.995 | locus YNL207W, strain RIO2, active compounds read low 0.959 | locus YNL222W, strain SSU72, active compounds read low 0.97 | locus YNL307C, strain MCK1 (second series), active compounds read low 0.979 | locus YOL078W, strain AVO1, active compounds read low 0.973 | locus YOL136C, strain PFK27, active compounds read low 0.984 | locus YOR061W, strain CKA2, active compounds read low 0.944 | locus YOR119C, strain RIO1, active compounds read low 1 | locus YOR231W, strain MKK1, active compounds read low 0.954 | locus YOR329C, strain SCD5, active compounds read low 0.968 | locus YPL031C, strain PHO85, active compounds read low 0.9 | locus YPL153C, strain RAD53, active compounds read low 0.913 | locus YPL204W, strain HRR25, active compounds read low 0.903 | locus YPL209C, strain IPL1, active compounds read low 0.975 | locus YPL256C, strain CLN2, active compounds read low 1.1 | locus YPR025C, strain CCL1, active compounds read low 0.971 | locus YPR106W, strain ISR1, active compounds read low 0.98 | locus YPR111W, strain DBF20, active compounds read low 0.957 | strain NNK1, active compounds read low 0.974 | strain TSCII, active compounds read low 0.957

CN(C)C=Nc1nnc(Sc2nc3cc(Cl)ccc3s2)s1
inactive: [1] 0.939 | [2] 0.958 | [3] 0.977 | [4] 0.968 | [5] 0.93 | [6] 0.983 | [9] 0.914 | [28] 0.938 | [10] 0.966 | [11] 0.974 | [13] 0.969 | [15] 0.826 | [16] 0.909 | [18] 0.957 | [20] 0.962 | [21] 0.887 | [22] 0.987 | [23] 0.93 | [27] 0.698
active: [8] 0.631 | [12] 0.757 | [14] 0.707 | [17] 0.932 | [24] 0.71 | [25] 0.796 | [26] 0.848

CN(C)C=Nc1nnc(SCc2ccc(C(=O)Oc3ccc(F)cc3F)cc2)s1
inactive: [1] 0.989 | [2] 1.05 | [3] 1.02 | [4] 0.939 | [5] 1.01 | [6] 1.01 | [7] 1.01 | [8] 0.931 | [9] 1.02 | [28] 1.01 | [10] 0.949 | [11] 1.03 | [12] 1.08 | [13] 1.01 | [14] 0.919 | [15] 1.04 | [16] 0.973 | [17] 1.01 | [18] 0.924 | [19] 0.915 | [20] 1.02 | [21] 1 | [22] 1.03 | [23] 0.989 | [24] 1.07 | [25] 0.855 | [26] 0.996 | [27] 0.926

C[C@H](O)C(=O)C1=Nc2c(nc(N)[nH]c2=O)NC1
inactive: [1] 0.952 | locus YAL040C, strain CLN3, active compounds read low 0.966 | locus YCL061C, strain MRC1 (second series), active compounds read low 0.983 | locus YDR363W, strain ESC2, active compounds read low 0.952 | locus YER002W, strain NOP16, active compounds read low 1.04 | [6] 0.998 | [11] 0.98 | [18] 0.983 | [19] 0.983 | locus YNL175C, strain NOP13, active compounds read low 1.01 | locus YNL197C, strain WHI3, active compounds read low 1.01 | locus YNL224C, strain SQS1, active compounds read low 0.997 | [22] 0.955 | locus YOR083W, strain WHI5 (second series), active compounds read low 0.996 | [25] 0.971
